ssDAF12 agonist = S. stercoralis DAF-12 activation, primary screen; 370,000 compounds, 1% hits; HEK293 ssDAF-12/GRIP1 lit1-tk-luc reporter, luminescence; % of 3 µM dafachronic acid response; AID 652126; activation, % at 6.8 µM;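 active = activation above the mean over all tested compounds plus 3 SD, cut at about 0.9% in these data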;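 note: 0% = DMSO-only wells and 100% = 3 µM delta7-dafachronic acid wells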
hcDAF-12 act = H. contortus DAF-12 activation, primary screen | HEK293 hcDAF-12 lit1-tk-luc reporter, luminescence; 0% DMSO, 100% Δ7-dafachronic acid | activation, % at 6.8 µM | 370,000 compounds, 1.4% hits;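 active = activation above the mean of all tested compounds plus 3 SD, cut at about 5.5% in these data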;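 note: 100% = response to 3 µM Δ7-dafachronic acid high control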
DAX1 inh-1 = inhibits human nuclear receptor DAX1. P51843. HEK293 Gal4-DAX1 luciferase reporter, luminescence. inhibition, % at 6.75 µM. 340,000 compounds, 0.99% hits. AID 504766;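 active = inhibition above the mean over all tested compounds plus 3 SD, cut at about 4.2% in these data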;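 note: 0% = DAX1-transfected cells with DMSO and 100% = empty-vector control cells with DMSO; inhibition shows as a rise in luminescence from relieved DAX1 repression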
AHR act = activators of human aryl hydrocarbon receptor | AHR-responsive luciferase reporter cells, luminescence | P35869 | 320,000 compounds, 2.5% hits | activation, % at 5 µM | AID 2796; in the data active = activation above about 47%;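 note: 0% = vehicle wells and 100% = reference agonist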
hgDAF-12 ag = activates the H. glycines DAF-12 receptor ligand-binding domain; AID 687014; 370,000 compounds, 1.8% hits; HEK293 GAL4-hgDAF12 UAS-luciferase reporter, agonist luminescence; normalized to butyrate control; activation, % at 6.8 µM;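 active = activation above a cutoff set at the mean of all screened compounds plus 3 SD, cut at about 10% in these data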;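 note: 0% = DMSO wells and 100% = sodium butyrate wells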
DAX1 inh-2 = inhibitors of DAX1 repression of SF-1 activated StAR promoter | HEK293T StAR-luciferase reporter, SF-1/DAX-1 repression relief | inhibition, % at 6.8 µM | 370,000 compounds, 1.1% hits | AID 652010;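 active = inhibition above the mean over all tested compounds plus 3 SD, cut at about 3.6% in these data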;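 note: 0% = DAX-1 cells with DMSO and 100% = cells lacking DAX-1 with DMSO; higher inhibition means more luminescence from relief of DAX-1 repression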
The depositor's hits bear a star; nt = no result given. This is a sample that favours compounds with a hit; in the whole collection about 5.7% have one here.

SMILES	ssDAF12 agonist	hcDAF-12 act	DAX1 inh-1	AHR act	hgDAF-12 ag	DAX1 inh-2
COc1ccccc1C(=O)NCCC(=O)NCC(c1ccccc1)N(C)C (stereo not drawn)	-1	0	0	21	-1	0
Cc1cc(O)c(C(=O)c2ccccc2C(=O)O)cc1C	-1	6.4*	1	-3	0	0
Cc1ccccc1NC(=O)/C=C/c1cccs1	-1	2	0	21	13*	3
CCC1=[N+](CC(=O)c2ccc(C)cc2)CCn2cccc21	-1	2	0	23	1	1
CCc1c(C)sc(NC(=S)Nc2cccnc2)c1C(=O)OC	-2	0	0	76*	-2	0
CC(C)(C)c1ccc(-c2nnc(NC(=O)c3ccccc3)s2)cc1	-1	0	0	3	-3	1
Cc1ccc2nc(C)cc(Nc3ccc4c(c3)OCCO4)c2c1	-2	-6	0	69*	-7	-2
CC(Sc1nnc(CNc2cccc3ccccc23)n1-c1ccccc1)C(=O)N/N=C/c1ccco1 (stereo not drawn)	-1	1	1	8	0	0
CCC(=O)Nc1ccc(NC(=O)c2ccccn2)cn1	0	4	-1	20	12*	2
CCC(Sc1nncn1C)C(=O)Nc1nnc(-c2ccccc2Cl)s1 (stereo not drawn)	-1	0	0	52*	4	3
Cc1c(/C=C/C(=O)c2ccccc2O)cnn1C	0	4	4.5*	0	13*	3
COc1ccc(-c2cc(C(=O)NC(C)C)no2)cc1	-1	4	1	2	10*	2
COC(=O)N(C)c1nc2ccccc2s1	-1	-1	2	-2	5	0
Cc1ccc(N2CC(O)=C(c3nc4ccccc4c(=O)[nH]3)C2=N)cc1C	-2	-1	0	1	-3	0
O=C(NCC(=O)N1CCCCCC1)c1ccc(Br)cc1	-1	0	4.4*	4	2	0
O=C(NCCc1ccccc1)c1cccs1	1	3	1	6	11*	3
CCN1CCN(Cc2ccc(NC(=O)Nc3ccccc3)cc2)CC1	nt	nt	3	1	nt	nt
COc1ccc(NC(=O)C(=O)c2cn(CC(=O)N3CCCC3)c3ccccc23)c(OC)c1	-1	-1	0	0	-3	1
CCC(=O)N(Cc1ccc(C)cc1)Cc1cc2cc3c(cc2[nH]c1=O)OCO3	-1	0	1	17	-2	0
CC(C)C(OC(=O)c1ccccc1)c1nccc2ccccc12 (stereo not drawn)	0	5	4.2*	1	4	1
C[C@H](CO)N1C[C@H](C)[C@@H](CN(C)Cc2ccc(Oc3ccccc3)cc2)Oc2c(NC(=O)c3ccncc3)cccc2C1=O	-2	-2	-2	2	-3	-1
Cc1ccc2c(c1)NC(=O)CC(c1ccccc1)=N2	-1	-1	1	2	1	1
O=C(N/C(=C/c1ccc(Br)cc1)C(=O)N1CCCCC1)c1ccccc1F	-1	1	0	4	2	2
CCOc1cc(C2NN=C(c3ccccc3)S2)ccc1OCc1ccc(F)cc1 (stereo not drawn)	1.1*	4	3	15	12*	2
Cc1nc2sccn2c1-c1nc(-c2cc3ccccc3o2)cs1	-1	-1	2	54*	0	0
SMILES	ssDAF12 agonist	hcDAF-12 act	DAX1 inh-1	AHR act	hgDAF-12 ag	DAX1 inh-2
COC(=O)c1ccc(C(=O)NC(=S)Nc2nc3c(s2)CCCC3)cc1	0	6.2*	-2	9	5	0
Cc1cc(C)c2cc(C(=O)Nc3ccccc3)[nH]c2c1	-1	0	4	47*	4	1
O=C(CSc1ccccn1)Nc1ccc(NC(=O)CSc2ccccn2)cc1	-1	2	0	4	0	-1
O=C(O)c1ccc(NS(=O)(=O)c2ccc(Cl)c(C(=O)Nc3ccccc3)c2)cc1	-1	-2	-1	0	-1	0
Cc1c(NC(=O)C(C)OC(=O)/C=C/c2ccc3c(c2)OCO3)c(=O)n(-c2ccccc2)n1C (stereo not drawn)	-1	-1	-2	2	-2	-1
CCn1c2ccccc2c2cc(NC(=O)C(C)C)ccc21	-2	-2	-1	37	-1	0
COc1ccc(N2CCN(C(=O)CSc3nnc(C4CC4)n3C3CC3)CC2)cc1	-2	-2	0	nt	-1	0
C=CCNc1nc(NCCO)nc(N2CCCC2)n1	0	-1	-1	65*	1	0
COc1cc(/C=N/Nc2snc(SC)c2C#N)ccc1O	-1	3	-3	73*	3	-3
O=S(=O)(c1ccc(NC(=S)Nc2ccc3c(c2)OCO3)cc1)N1CCOCC1	0	-1	0	74*	3	0
O=C(Cc1nc2ccccc2[nH]1)N/N=C/c1ccccc1	0	4	0	11	-1	-1
CCCCCCCCN1C(=O)[C@@H](CC(=O)NCc2ccc(OC)c(OC)c2)C[C@@]2(C(=O)OC)C1=C[C@H](C(C)C)O[C@@H]2C1CC1	-2	-2	nt	nt	2	0
CSC1=NC(C(Cl)(Cl)Cl)N=C(c2ccc(C)cc2)N1 (stereo not drawn)	-1	0	-1	67*	-4	-2
Cc1c(Cl)cccc1NC(=O)CNc1cccc(C(F)(F)F)c1	-1	-3	-1	1	2	0
COc1cc2ccccc2cc1C(=O)Nc1ccc(N2CCN(C)CC2)cc1	0	3	0	33	13*	2
CCOC(=O)c1c(NC(=S)NCc2ccccc2)sc2c1CCN(C(=O)OCC)C2	-2	0	6.0*	-3	-1	0
COc1ccc(-c2nc3ccc(C)cn3c2Cc2ccccc2C(F)(F)F)cc1OC	-1	-2	nt	nt	1	1
Cc1ccc(NCC(=O)N/N=C/c2cccc(Br)c2)cc1	-2	0	-1	70*	-1	-1
FC(F)(F)c1ccccc1Cc1c(-c2cccc(Cl)c2)nc2ccc(Br)cn12	0	1	nt	nt	3	2
Nc1c(-c2ccc(Cl)cc2)cnc2c(-c3ccc(F)cc3)cnn12	1	5	5.0*	7	13*	2
COc1ccc(/C(C)=N/NC(=O)CN(c2ccc(OC)cc2)S(=O)(=O)c2ccccc2)cc1	-1	-1	4.4*	0	-1	0
CN(C)CCCNC(=S)N1CCn2c(nc3ccccc32)C1	0	0	1	9	2	0
COc1ccc(C(CNC(=O)c2cccc(S(=O)(=O)Nc3ccc(F)cc3)c2)N2CCCC2)cc1 (stereo not drawn)	0	-2	-1	nt	-2	3.6*
Fc1cccc(/C=N/NC(=S)Nc2ccccc2Cl)c1	-1	3	1	76*	10	3

Bioassay records from PubChem.
